Screening data as filed in PubChem BioAssay.
Hits are enriched below; roughly 5% of the tested compounds scored in any of these assays.
VACV Venus inh: vaccinia inhibition (Venus reporter). AID 720580. Potency, µM (titrated, usually from 36.5 µM), actives largely listed as inhibitors. Vaccinia virus Venus reporter expression, fluorescence. 330,000 compounds, 0.46% hits; calls by dose curve; tested in A549 cells; further: nearly all actives have a fitted effect of over 30% in size
Tb PYK inh: blocks Trypanosoma brucei pyruvate kinase. Q57TT1. TbPYK enzyme, Kinase-Glo Plus ATP luminescence, 45 min. Potency, µM (doses to about 76.8 µM), usual class: inhibitors. 410,000 compounds, 0.12% hits; further: nearly all actives have a fitted effect of over 50% in size
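Glycolytic pyruvate kinase of T. brucei was incubated with substrate, test compound and 130 uM ADP for 45 minutes at room temperature. Luminescent Kinase-Glo Plus signal was measured after 10 minutes.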
VACV mCherry inh: vaccinia inhibition (mCherry reporter); Vaccinia virus mCherry reporter infection, fluorescence; Potency, µM (highest dose often 36.5 µM), most hits filed as inhibitors; 310,000 compounds, 0.63% hits; calls by dose curve; tested in A549 cells; further: nearly all actives have a fitted effect of over 35% in size
HCMV antiviral: inhibitors of human cytomegalovirus; activity change, negative = inhibition, % at 57.5 µM; HFF cells, HCMV-luciferase reporter, 72 h; active compounds read low; 410,000 compounds, 4.5% hits; in the data active means activity change below about -60%; inconclusive means no clear call, values can overlap the other calls; inactive means above about -39%
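Luciferase read-out from HCMV-luciferase-infected HFFs (MOI 1 PFU/cell) 72 h post infection at 37C; compounds added after 16 h cell attachment; activity normalized between buffer-only basal and Salinomycin (10uM) inhibitor controls.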
LmPK inhibitor: blocks Leishmania mexicana pyruvate kinase activity. Q27686. purified LmPK, Kinase-Glo ATP luminescence, 1 h. Potency, µM (doses to about 57.5 µM), most hits filed as inhibitors. 290,000 compounds, 0.37% hits. AID 1721
Target sequence (Q27686 whole entry, looked up): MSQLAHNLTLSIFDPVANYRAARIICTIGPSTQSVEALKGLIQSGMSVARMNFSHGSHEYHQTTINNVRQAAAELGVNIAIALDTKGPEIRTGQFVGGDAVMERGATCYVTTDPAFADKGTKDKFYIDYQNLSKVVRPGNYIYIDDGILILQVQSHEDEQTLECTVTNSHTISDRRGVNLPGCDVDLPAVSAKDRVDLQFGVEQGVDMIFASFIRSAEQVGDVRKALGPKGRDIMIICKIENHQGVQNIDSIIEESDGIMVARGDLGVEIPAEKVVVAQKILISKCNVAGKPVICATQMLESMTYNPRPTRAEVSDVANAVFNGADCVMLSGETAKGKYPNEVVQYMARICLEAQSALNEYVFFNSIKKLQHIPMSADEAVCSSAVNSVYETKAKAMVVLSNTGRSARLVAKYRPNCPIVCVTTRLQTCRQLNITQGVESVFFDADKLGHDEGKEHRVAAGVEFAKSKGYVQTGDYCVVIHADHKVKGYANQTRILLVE
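Purified LmPK (0.1 nM) converted ADP (0.1 mM) to ATP with PEP (0.5 mM) in imidazole buffer pH 7.2 with KCl and MgCl2, 1 h at room temperature. ATP was read by Kinase-Glo luminescence; data normalized to uninhibited and no-enzyme controls.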
Hits are given with their value; - = inactive; ? = inconclusive; . = not tested or not shown; ! = not active in a repeat. Unless noted, the call rests on the fitted dose curve; in most records, active means well fitted curve in the direction sought with a large enough effect; inconclusive means small, poorly fitted or top-dose-only effect, or another doubt; inactive means no such curve, though single readings can be large; an effect the other way counts as inactive or inconclusive.

SMILES	VACV Venus inh	Tb PYK inh	VACV mCherry inh	HCMV antiviral	LmPK inhibitor
CC(=O)Nc1ccc(NC(=O)c2cc(-c3ccc4c(c3)OCCO4)on2)cc1	-	-	-	-	.
CC(C)c1ccc(S(=O)(=O)N2CCC(C(=O)N3CCN(c4cccc(Cl)c4)CC3)CC2)cc1	.	-	.	-69	.
COC(=O)C1=C(c2cc3ccccc3o2)C[C@@H]2CC[C@H]1N2C(=O)N1CCCC1	-	-	-	-60	.
COc1ccc(N2C(=O)CCC2=O)cc1	.	-	.	-	-
COc1ccc(S(=O)(=O)NCCCCNS(=O)(=O)c2ccc(OC)cc2)cc1	.	-	.	-	-
COc1ccc(C2Nc3ccccc3C(=O)N2NC(=O)c2ccccc2)cc1OC (stereo not given)	.	-	.	-	-
CCN1C(C(=O)c2ccccc2)=C(OC(=O)C(C)C)c2ccccc2S1(=O)=O	-	-	-	-	.
CCCCNC(=O)C(c1ccc(OCC(=O)OC)c(C(=O)OC)c1)N(CCOC)C(=O)CCCCCN1C(=O)NC(c2ccc(-c3ccccc3)cc2)C(C(=O)OCc2ccccc2)=C1C (stereo not given)	.	.	.	-94.9	-
CCOc1ccc(-c2cc(C)[n+](CCc3ccc(OC)c(OC)c3)c(-c3ccc(OCC)cc3)c2)cc1	-	-	-	-98	-
COC(=O)c1cc2sccc2n1Cc1nc(-c2cccc(Cl)c2)oc1C	-	-	-	-65!	-
O=C(c1ccc(F)c(S(=O)(=O)N2CCOCC2)c1)N1CCN(c2ccc(F)cc2)CC1	.	-	.	-65	.
CNC(=S)NNC(=O)COc1ccccc1C	-	-	-	?	-
CC/C=C1/N=C2C(=O)N(C)C(=O)N=C2N(C)N1	2.2µM	.	1.8µM	.	.
OC1(c2ccc(F)cc2)CCNC1 (stereo not given)	.	-	.	-66	-
O=C(COc1ccc2c(-c3ccccc3)cc(=O)oc2c1)NCc1cccs1	-	-	-	-	-
COc1cc(NC(=O)c2cccc(Cl)c2)c(OC)cc1NC(=O)CN1CCOCC1	-	-	.	-72	-
COC(=O)C1=C(C)NC(=O)NC1c1ccc(OCC(=O)N2CCCCC2)cc1 (stereo not given)	-	-	.	-	-
COc1ccc(N2C(=O)C(=O)N(c3ccc(OC)cc3)P2(=O)N(CCCl)CCCl)cc1	-	-	-	-75	.
O=C(CCCOc1ccc(Cl)cc1Cl)N/N=C/c1ccccc1	?	-	-	-	-
CN1CCN(C(=O)C2CCN(S(=O)(=O)c3ccc4c(c3)oc(=O)n4C)CC2)CC1	-	-	-	-	-
CCOC1=C2[C@H](c3ccccc3)N(S(=O)(=O)c3ccc(C)cc3)C(C(C)(C)C)[C@H]2C(C#N)(C#N)C(C#N)(C#N)C1 (stereo not given in full)	-	-	-	-100	.
CC(C)c1ccc(NC(=S)NN2CCOCC2)cc1	-	-	-	-	-
CN(Cc1nc2c(s1)CCCC2)C(=O)CCc1nnc(-c2ccc3c(c2)OCO3)o1	-	-	-	-	-
Cc1ccc([N+](=O)[O-])c(-c2n[nH]c(=S)n2-c2cccc(Cl)c2)c1	-	3.16µM	-	-	17.8µM
COc1ccc(S(=O)(=O)NCC2CCCN(C(=O)c3ccco3)C2)cc1 (stereo not given)	-	-	-	-	-
SMILES	VACV Venus inh	Tb PYK inh	VACV mCherry inh	HCMV antiviral	LmPK inhibitor
COc1cccc(-n2cc(C(=O)NCCc3ccc(C)cc3)c3ccccc3c2=O)c1	-	?	-	-61	.
Cc1ccc2oc3nc(C)c(C(=O)O)cc3c(=O)c2c1	-	?	-	-	15.8µM
CCc1nc(N2CCN(S(=O)(=O)c3ccc(Br)cc3)CC2)c2c(C)c(C)sc2n1	-	-	-	-	.
COc1cc(C(C#N)N2N=C(c3ccccc3)CC2c2ccccc2)ccc1O (stereo not given)	.	-	.	-	-
COc1ccc(-n2nnnc2C(CCc2ccccc2)N2CCC(n3c(=O)[nH]c4ccccc43)CC2)cc1 (stereo not given)	?	-	?	-95	.
Cc1ccccc1N1C(=O)CC1(C#N)c1ccc(OCc2ccccc2)cc1 (stereo not given)	-	-	-	-85	-
COc1ccc(-n2cc(-c3ccc(OC)c(OC)c3)[nH]c2=S)cc1	.	?	.	-	?
CC(C)(C)NC(=O)C1c2ccccc2OCC(=O)N1Cc1ccc2c(c1)OCO2 (stereo not given)	-	-	-	-	.
Cc1cccc(-n2c(C)n[nH]c2=S)c1	-	?	-	-	-
Cc1ccc2nc3c(cc(C(=O)NCc4ccco4)c(=N)n3Cc3ccco3)c(=O)n2c1	-	-	-	-61	-
CCOc1ccccc1NC(=O)CSC1=NN2CCCC(=O)N=C2S1	-	-	-	-80	-
COC(=O)CN1C(=O)[C@H]2[C@@H](c3ccc(C)o3)N3C(=O)CN(CC4CC4)C(=O)[C@@]3(Cc3ccccc3)[C@H]2C1=O	-	-	-	-93	-
COc1ccc(CCC(=O)OCc2csc(CC(=O)Nc3ccc(C)cc3)n2)cc1OC	-	-	-	-	.
O=C(c1ccc(F)c(S(=O)(=O)N2CCOCC2)c1)N1CCN(c2ncccn2)CC1	.	-	.	-	.
CC1CCC2(CC1)NC(=O)N(CC(=O)Nc1cc(S(=O)(=O)N3CCCC3)ccc1Cl)C2=O (stereo not given)	-	-	-	-	.
Cc1ccc(N(CCCCN2C(=O)c3ccccc3C2=O)C(=O)c2ccc(Cl)s2)cc1	-	-	-	-62	-
O=C(NCCc1ccc(F)cc1)c1coc(=O)c(Br)c1	.	-	.	-78	-
Fc1cccc(CSc2nc(NCCc3ccccc3)c3ccccc3n2)c1	-	-	-	-	.
O=C(Nc1ccc(SC(F)F)cc1)c1cc(-c2ccc3c(c2)OCCO3)on1	-	-	-	-66	.
Cc1ccc(NS(=O)(=O)c2cc3c4c(cccc4c2)C(=O)NC3=O)cc1C	10µM	-	13µM	-	-
COc1ccc(NS(=O)(=O)c2ccc3nc(COc4cccc5ccccc45)[nH]c3c2)cc1	?	-	-	-79	-
Fc1ccccc1-c1nc(NCc2ccco2)c2ccccc2n1	-	-	-	-81	-
CSc1ncccc1C(=O)Nc1cccc(S(=O)(=O)N2CCCC2)c1	.	-	.	-	.
Cc1c(Cl)cccc1NC(=S)NC(=O)c1cncc(Br)c1	-	-	-	-65	.
CC(C)NC(=O)CSCc1cccc(Br)c1	-	-	-	-	-
SMILES	VACV Venus inh	Tb PYK inh	VACV mCherry inh	HCMV antiviral	LmPK inhibitor
CN(C)CCNc1nc2sc3c(c2c(=O)n1CCc1ccccc1)CCCCC3	.	-	.	-99	-
COc1ccc2c(C=O)cn(C)c2c1	-	-	?	-	-
COc1ccc(S(=O)(=O)NCC2CCCN(C(=O)c3cccnc3)C2)cc1 (stereo not given)	-	-	-	-60	-
O=C1c2ccccc2C(=O)N1CCCCN(C(=O)c1ccc(Cl)s1)c1ccc(Cl)cc1	-	-	-	-	-
COc1ccc(N/C=C(\C#N)c2ccc(OCCCF)cc2)cc1	-	-	-	-91	-
COc1cccc(Nc2ccc(N3CCCCC3)cc2)c1OC	.	?	.	-99	.
N#CC(c1ccccc1O)N1N=C(c2ccccc2)CC1c1ccccc1 (stereo not given)	.	-	.	-61	-
CCc1nc(Sc2nc(C)cc(C)n2)c2oc3ccccc3c2n1	?	-	.	-86	-
CCC(=Nc1ccc2c(c1)CCC2)c1c(O)n(C2CCCCC2)c(=O)[nH]c1=O	.	-	.	-85	-
CCc1ccc(C(=O)c2cn(CC(=O)Nc3ccc(F)c(F)c3)c3cc(OC)c(OC)cc3c2=O)cc1	-	-	?	-67	.
CC(C)(C)c1cc(-c2n[nH]c(=S)n2-c2ccc(Cl)cc2)n[nH]1	-	?	-	-	13µM
